# Ba/F3 V617F tox = reduced viability of JAK2V617F-dependent Ba/F3 cells, primary screen, JAK2V617F inhibitor project, cell-based, Ba/F3 EpoR-JAK2V617F, luminescence; inhibition, % at 5.6 µM; 1.1% of 220,000 active; ATP luminescence;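 active = inhibition above the campaign mean plus 3 SD over all tested compounds, cut at about 24% in these data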;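 also: cytokine-independent growth of Ba/F3 cells driven by EpoR plus mutant JAK2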
# BaF3 tox = parental Ba/F3 cell viability inhibition, counter-screen for JAK2V617F inhibitor project, murine pro-B, CellTiter-Glo luminescence; CellTiter-Glo ATP luminescence; inhibition, % at 5.6 µM; 1.1% of 220,000 active;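 active = inhibition above a per-campaign cutoff, the mean inhibition of all tested compounds plus 3 SD, cut at about 27% in these data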
# IEC-6 tox = cytotoxicity in IEC-6 intestinal epithelial cells, primary screen, cytotoxicity control for KLF5 inhibitor project, cell-based, luminescence | inhibition, % at 5 µM | 0.78% of 290,000 active | AID 1825, 2009 | IEC-6 cytotoxicity, luminescence viability; in the data active = inhibition above about 22%
# KLF5 inhibitor = KLF5 expression inhibitors, primary screen, DLD-1 cells, luminescence; inhibition, % at 5 µM; DLD-1 KLF5 promoter-luciferase reporter; 0.23% of 290,000 active;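 active = inhibition above a per-plate limit of that plate's mean compound inhibition plus 3 SD, cut at about 60% in these data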;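 also: higher means less KLF5 promoter-driven luciferase light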
# APP 5UTR inh = inhibitors of APP translation via 5'UTR reporter, primary screen, APP 5'UTR luciferase, SH-SY5Y cells; SH-SY5Y APP 5'UTR-luciferase reporter, luminescence; inhibition, % at 2 µM; 0.82% of 190,000 active; AID 1285, 2008;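 active = inhibition above a set limit, derived from the sample mean plus 3 SD, cut at about 45% in these data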
# Hits are given with their value; i = inactive; nt = not tested or not shown. This is a sample that favours compounds with a hit; in the whole collection about 1.9% have one here.
SMILES,Ba/F3 V617F tox,BaF3 tox,IEC-6 tox,KLF5 inhibitor,APP 5UTR inh
O=C(Oc1cccc(OC(=O)c2ccco2)c1)c1ccco1,nt,nt,i,i,nt
CSc1cccc(NC(=O)CCCNC(=O)c2ccc(Cl)cc2)c1,nt,nt,i,i,nt
COc1cc(/C=C/c2nnc3c4ccccc4ncn23)cc(OC)c1OC,28,43,i,i,i
COc1cccc(/C=N/Nc2ncnc3c2ncn3Cc2ccccc2)c1O,71.0,58.6,i,i,88.3
COc1ccc(-n2c(C)cc(C3=NNC(=NC4CC4)SC3)c2C)cc1,i,i,i,i,i
CCC1=Nc2cc(C(=O)NCc3ccco3)ccc2Sc2ccc(Cl)cc21,i,73,22,i,95
CCOC(=O)CCS(=O)(=O)c1nc(-c2ccccc2)cc(C(F)(F)F)n1,39.2,i,i,i,i
O=C(Nc1cccs1)Nc1ccccc1Cl,i,i,i,i,i
CC(C)(C)C1CCC(OC(=O)C[N+]2(C)CCCCC2)CC1 (centres undefined),32.1,40.5,i,i,i
COc1ccc(Br)cc1CNC(=O)CCc1nc(-c2ccccc2F)no1,i,i,i,i,i
CC1(C)C2CCC1(C)C(OCC[N+](C)(C)CC(=O)OC1CCCCC1)C2 (centres undefined),99.9,82.6,i,i,i
CCOC(=O)Cn1c(=O)c(-c2cc(Br)ccc2N)nc2ccccc21,47,88,i,i,nt
CCOc1ccc(CCNC(=O)Cc2ccc(NC(=O)C3=C(C)OCCS3)cc2)cc1,nt,nt,i,i,nt
Clc1ccc(-c2c[n+](Cc3ccc(Cl)cc3Cl)c3n2CCCCC3)cc1,73,73,i,i,nt
CC(Oc1ccccc1)C(=O)NNC(=O)c1ccccn1 (centres undefined),i,i,i,i,i
CCc1nn(CC(=O)NCCc2ccc(Cl)cc2)c(=O)c2cccn12,nt,nt,i,i,nt
CN(C(=S)NCCN1CCOCC1)C(c1ccccc1)c1ccccc1,i,44.0,i,i,i
Cc1ccc(NC(=O)CN2C(=O)C3C4C=CC(C4)C3C2=O)cc1S(=O)(=O)N(C)C (centres undefined),i,i,i,i,55
COc1ccc(NC(=O)/C(=C\c2cccs2)NC(=O)c2ccco2)cc1,i,i,i,i,i
Cc1sc2ncnc(N/N=C/c3ccccc3O)c2c1C,i,i,i,i,77
O=c1cnn(Cc2ccc(F)cc2)c2ccccc12,nt,nt,i,i,nt
N#C/C(=C\c1ccc(N2CCOCC2)o1)c1ccccc1,i,30,i,i,i
Cc1ccc2cc3c(N)c4c(C)ccc(C)c4nc3nc2c1,i,i,i,i,56
Clc1ccc(C[n+]2cc(-c3ccccc3)n3c2CCCCC3)c(Cl)c1,86,79,i,i,i
Cn1c(=O)c2c(O)c(C=NCc3ccccc3)c(=O)n(C)c2n(C)c1=O,i,i,i,i,nt
SMILES,Ba/F3 V617F tox,BaF3 tox,IEC-6 tox,KLF5 inhibitor,APP 5UTR inh
CC12C(=O)N(c3cccc(OC(=O)c4ccco4)c3)C(=O)C1C1c3ccccc3C2c2ccccc21 (centres undefined),i,i,i,i,51.6
O=C(CN1C(=O)c2ccccc2S1(=O)=O)c1ccccc1F,nt,nt,i,i,nt
N#C/C(=C/c1ccc(N2CCOCC2)o1)c1ccc(Br)cc1,58,62,i,i,i
CN(C(=O)c1ccc(S(=O)(=O)N(C)C)cc1)c1ccc2ccccc2c1,nt,nt,i,i,nt
Cc1ccc(-c2cc(=O)c3cc(C)ccc3[nH]2)cc1,i,i,i,i,i
CCOc1cc(C(=O)N/N=C(\C)Cc2ccc(OC)cc2)cc(OCC)c1OCC,i,i,i,i,86
CN1CCN(S(=O)(=O)c2ccc(N3CCN(C(c4ccccc4)c4ccccc4)CC3)nc2)CC1,i,i,i,i,i
Cc1ccc(NC(=O)/C(=C/c2cccs2)NC(=O)c2ccco2)cc1,i,29,i,i,i
CCCCc1c(O)nc(SCC(=O)N2CCCCC2)n(-c2ccccc2C)c1=O,i,i,i,i,i
O=C1CC(c2ccc(Cl)cc2)CC(O)=C1C=NCCN1CCNCC1 (centres undefined),i,i,i,i,i
Nc1ccc(-c2nc3c(Cl)cc(N)cc3[nH]2)cc1,i,i,i,i,63
Cc1ccc(S(=O)(=O)CC2CSc3nc4ccccc4n32)cc1 (centres undefined),58,72,i,i,nt
c1sc2[n+](c1C13CC4CC(CC(C4)C1)C3)CCS2,62.6,60.6,i,i,i
Cc1nn(-c2ccccc2)c(Cl)c1C(=O)NCC(C)c1ccccc1 (centres undefined),nt,nt,i,i,nt
Cc1ccc(C(=O)Nc2cc3ccccc3oc2=O)cc1,i,i,i,i,66
Cc1cccc(-c2nc(CNC(=O)c3ccco3)cs2)c1,nt,nt,i,i,nt
CCC(=O)c1ccc(N2CCCC2)c(F)c1,i,i,i,i,i
COc1ccc(-c2nn(-c3ccccc3)cc2/C=N/N=C(N)N)cc1OC,i,i,i,i,i
C/C(=N\NC(=O)COc1ccccc1-c1ccccc1)c1cccnc1,i,i,i,i,i
Fc1ccc(-c2nnc3ccccn23)cc1,i,81,i,i,i
CCCc1cc(C(=O)OC)c(NC(=O)CCCC(=O)O)s1,i,i,i,i,i
CCCNC(=O)c1cc2c3ccccc3n(C)c2s1,i,i,i,i,nt
CN(C)c1cc[n+](Cc2c(Cl)cccc2Cl)cc1,98,80,i,i,i
CCOc1ccc(NC(=O)NCc2cccn2C)cc1,nt,nt,i,i,nt
CCCCn1cc2c(c1-c1cccc(C)c1)c(=O)n(C)c(=O)n2C,i,i,i,i,nt
SMILES,Ba/F3 V617F tox,BaF3 tox,IEC-6 tox,KLF5 inhibitor,APP 5UTR inh
COc1ccc(N/N=C(\C#N)C(N)=O)cc1,i,i,i,i,i
CCN(CC)c1ccc(NC2=C(Cl)C(=O)c3ccccc3C2=O)cc1,i,i,i,i,96
O=C(Nc1nc(-c2ccccn2)cs1)c1cc(Cl)ccc1[N+](=O)[O-],71.7,60.7,83.1,64.2,75.9
CCCCOc1ncnc2c1[nH]c1ccccc12,i,34.9,i,i,i
Cn1ncc(Br)c1C(=O)N/N=C/c1ccc(OS(=O)(=O)c2ccccc2)cc1,i,i,i,i,i
Cc1noc(C)c1S(=O)(=O)N1CCC(C(=O)NCCN2CCC(C)CC2)CC1,i,i,i,i,61
O=C1c2ccccc2C(Nc2cccnc2)N1Cc1ccccc1Cl (centres undefined),i,i,i,i,i
CC(C)c1ccc(-n2c(-c3ccccc3)c[n+]3c2CCc2ccccc2-3)cc1,99,92,41,i,i
COc1cc2c(cc1OC)C(COc1ccc(F)cc1)N(C(C)=O)CC2 (centres undefined),nt,nt,i,i,nt
O=C(NCc1ccccc1)c1cccc(COc2ccc3c(c2)CCC3)c1,i,i,i,i,i
Oc1cccc(/C=N/NC(=S)NCCN2CCOCC2)c1O,i,i,i,i,i

# Screening results as filed in PubChem.
